Our source for the outcome and AC50 values is PubChem BioAssay (EPA / NIEHS).

Test [1] is described as follows: TOX21_p53_BLA_p2_viability: Viability Assessment in the Tox21 HCT-116 p53 Agonism Beta-lactamase Assay, Phase 2 (AID 2283591).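 Also: compound exposure lasted 16 h at 37 °C; actives lower the ATP signal meaning cytotoxicity.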 In outline: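 Cytotoxicity readout: CellTiter-Glo ATP luminescence, 30 min at room temperature, after the beta-lactamase read. Cells were HCT116 exposed 16 h at 37C to compounds pin-transferred at 217-fold dilution from DMSO stocks.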
Test [2] addresses Cellular tumor antigen p53 (Homo sapiens) (UniProt P04637). The test can be described thus: TOX21_p53_BLA_p2_ratio: Tox21 HCT-116 p53 Agonism Beta-lactamase Assay, Ratio, Phase 2 (AID 2283592). In outline:
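Read-out is the blue/green (460/530 nm, 405 nm excitation) ratio after 2 h CCF4-AM loading, fitted as gain versus DMSO. Compounds, pinned at 217-fold dilution from DMSO stocks, stayed 16 h on HCT-116 beta-lactamase reporter cells seeded 5 h earlier.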

Test [3] is described as follows: TOX21_p53_BLA_p3_viability: Viability Assessment in the Tox21 HCT-116 p53 Agonism Beta-lactamase Assay, Phase 3 (AID 2283593).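 Also: cells exposed to compound for 16 h before reading.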 In outline: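 Cellular ATP was quantified by CellTiter-Glo luminescence, read after 30 min at room temperature. Beforehand, HCT116 cells (4000/well) received compound 5 h post-seeding, 217-fold diluted from DMSO, then incubated 16 h at 37C.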

The target of test [4] is Cellular tumor antigen p53 (Homo sapiens) (UniProt P04637). The test can be described thus: TOX21_p53_BLA_p3_ratio: Tox21 HCT-116 p53 Agonism Beta-lactamase Assay, Ratio, Phase 3 (AID 2283596). In outline:
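Cells were seeded at 4000/well, rested 5 h at 37C, then dosed with DMSO compound solutions (217-fold dilution) for 16 h. CCF4-AM substrate was loaded for 2 h at room temperature, and the 460/530 nm emission ratio was fitted for gain of signal versus DMSO.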

Test [5] can be described thus: TOX21_p53_BLA_p4_viability: Viability Assessment in the Tox21 HCT-116 p53 Agonism Beta-lactamase Assay, Phase 4 (AID 2283597).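 Also: hits lower the luminescence signal meaning cytotoxicity.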 In short, it runs like this: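 Cytotoxicity as reduced cellular ATP (CellTiter-Glo luminescence, 30 min room temperature), measured in the same wells following the CCF4 FRET p53 reading. Human HCT-116 cells received compounds in DMSO (217-fold dilution) for 16 h.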

Test [6] addresses Cellular tumor antigen p53 (Homo sapiens) (UniProt P04637). The experiment in a line: TOX21_p53_BLA_p5_ratio: Tox21 HCT-116 p53 Agonism Beta-lactamase Assay, Ratio, Phase 5 (AID 2283599). In short, it runs like this: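 Beta-lactamase reporter ratio (blue 460 nm over green 530 nm, 405 nm excitation) after 2 h CCF4-AM loading, in HCT-116 cells exposed 16 h at 37 C to compounds pinned at 217-fold dilution. Increases relative to DMSO baseline scored.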

Test [7] in a line: TOX21_p53_BLA_p5_viability: Viability Assessment in the Tox21 HCT-116 p53 Agonism Beta-lactamase Assay, Phase 5 (AID 2283600). In outline: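 Viability came from CellTiter-Glo ATP luminescence, read after 30 min at room temperature. Before this, HCT-116 p53-bla cells (4000/well) had 16 hours of compound exposure at 37C, with DMSO stocks diluted 217-fold on transfer.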
For test [8], the target named is Cellular tumor antigen p53 (Homo sapiens) (UniProt P04637). The test can be described thus: TOX21_p53_BLA_p4_ratio: Tox21 HCT-116 p53 Agonism Beta-lactamase Assay, Ratio, Phase 4 (AID 2283601). In outline:
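Signal is the blue/green (460nm/530nm) ratio of cleaved versus uncleaved CCF4-AM substrate, read after 2 h substrate loading. Cells were HCT116 carrying the p53-responsive beta-lactamase reporter, dosed 16 h at 37C, 5% CO2; CellTiter-Glo measured in parallel.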

A short description of test [9]: ACEA_AR_agonist_AUC_viability: ACEA Biosciences xCELLigence Real-Time Cell Analysis on Androgen Receptor Agonism for Viability (AID 2283775).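 As to AC50: viability read 80 hours after compound addition.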 In outline:
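Viability endpoint from xCELLigence impedance in 22Rv1 prostate cells at 80 h. Eight-point series, 100 uM maximum final.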

Test [10] is described as follows: CEETOX_H295R_MTT_cell_viability: Viability Assessment in the CeeTox HT-H295R MTT Assay (AID 2283718; active = hit-call score of the fitted dose curve at least 0.9, where 1 is the maximum; inactive = score below 0.9). In outline: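 MTT reduction (0.5 mg/ml, 4 h at 37 C; absorbance at 570 and 650 nm) gave viability as background-corrected percent change versus controls. H295R cells had 48 h forskolin (10 uM) prestimulation, then 48 h chemical exposure at 0.1% DMSO.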

Several values for one entry are separate records, joined by “and”; a condition that tells them apart may be missing. Equal values may be shown once. Inconclusive results are not listed. A structure can be active in one record and inactive in another. Activity calls are given as the source filed them. The calls were made as follows, unless noted: active = hit-call score of the fitted dose curve at least 0.9, where 1 is the maximum; inconclusive = response in the unintended direction; inactive = score below 0.9.

Chain of Cellular tumor antigen p53 (Homo sapiens) (P04637 whole entry, looked up): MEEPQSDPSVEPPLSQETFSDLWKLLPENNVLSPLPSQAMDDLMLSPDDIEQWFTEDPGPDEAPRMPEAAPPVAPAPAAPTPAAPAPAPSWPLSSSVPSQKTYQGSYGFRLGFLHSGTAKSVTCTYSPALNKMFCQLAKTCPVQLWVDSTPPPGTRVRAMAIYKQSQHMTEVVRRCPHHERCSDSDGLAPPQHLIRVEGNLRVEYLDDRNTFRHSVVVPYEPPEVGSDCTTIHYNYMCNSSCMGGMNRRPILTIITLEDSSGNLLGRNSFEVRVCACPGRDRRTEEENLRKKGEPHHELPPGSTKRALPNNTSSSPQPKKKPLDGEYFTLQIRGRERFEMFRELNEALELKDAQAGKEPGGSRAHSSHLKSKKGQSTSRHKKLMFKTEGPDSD

Regarding `CC(C)(Oc1ccc(C2CC2(Cl)Cl)cc1)C(=O)O` (stereo not given), the molecule was classed as inactive in [1], in [2], in test [3], in test [4], in test [5] and in test [6]. Moreover, the molecule was classed as inactive in test [7] and in [8].

Take `O=C1c2cccc(O)c2C(=O)c2c(O)cc(CO)cc21`: the result in test [1], in test [3], in [4], in [5], in [7] and in test [8] was inactive. Also, the AC50 in test [2] was 31.7 µM (active); in test [6] it was 33.3 µM (active).

Consider `C=C1C2CCC(C2)C1(C)C` (stereo not given), for which the result in test [1], in test [2], in test [3], in test [4], in [5] and in test [6] was inactive. Moreover, the outcome in [7], in [8] and in test [9] was inactive.

Turning to `CCCCC(CC)CCC(CC(C)C)OS(=O)(=O)O` (stereo not given), the result in test [1], in test [2], in [3], in test [4], in test [5] and in [6] was inactive. Further, the call in test [7] and in [8] was inactive. For the same molecule, in [9], the concentration at half-maximal activity (AC50) was 4.29 µM (active).

Consider `C=C[C@](C)(O)CC[C@@H]1[C@@]2(C)CCCC(C)(C)[C@@H]2CC[C@@]1(C)O`, for which the AC50 was 47.1 µM (active) in [1]; 86 µM (active) in test [2]; 64.6 µM (active) in test [3]; 85.2 µM (active) in test [4]; 15.8 µM (active) in test [5]; 87.1 µM (active) in test [6]. For the same molecule, the AC50 in test [7] was 67.5 µM (active). Moreover, the outcome in [8] was inactive.

On to `C#CC1(O)CC[C@H]2[C@@H]3CCC4=CCCC[C@@H]4[C@H]3CC[C@@]21C` (stereo not given in full), for which the AC50 was 57.2 µM (active) in test [1]; 87.7 µM (active) in [2]; 83.3 µM (active) in test [3]; 86.1 µM (active) in test [4]; 55.7 µM (active) in [5]; 86.1 µM (active) in test [6]. The results for the AC50 in [7] and in test [8] were 46.1 µM (active) and 84.8 µM (active), respectively. Moreover, the molecule was called inactive in test [1], in test [2], in [3], in test [7] and in test [10].

For `CN1C(=O)N(C)C(O)C1O` (stereo not given), the molecule was classed as inactive in test [1], in test [2], in test [3], in test [4], in test [5] and in test [6]. The outcome in test [7] and in test [8] was inactive.

On to `CCCCCCCCCCCCCCCC[N+](C)(C)CC`, for which the AC50 was 37.2 µM (active) in [1]; 63.3 µM (active) in test [2]; 65.4 µM (active) and 35.3 µM (active) in test [3]; 44.5 µM (active) and 30.8 µM (active) in test [4]; 73.7 µM (active) and 30.9 µM (active) in test [5]; 71.2 µM (active) and 24.6 µM (active) in test [6]. In addition, the AC50 is 74.8 µM (active) and 18.2 µM (active) in test [7]; 70.4 µM (active) in [8]. For the same molecule, the outcome in test [2] was inactive.

In the case of `CCC(CO)CO`, the call in test [1], in [2], in test [3], in test [4], in [5] and in test [6] was inactive. The outcome in test [8] was inactive.

As for `Cn1c([N+](=O)[O-])cnc1COC(N)=O`, the molecule was called inactive in test [1], in test [2], in test [3], in test [4], in [5] and in [6]. Further, the result in test [7] and in test [8] was inactive.

As to `COc1ccc(C(Cl)=C(c2ccc(OC)cc2)c2ccc(OC)cc2)cc1`, the molecule was classed as inactive in test [1], in test [2], in test [3], in test [4], in [5] and in [6]. Further, the result in [7] and in [8] was inactive.

As usually defined, the AC50 is the concentration giving half of the maximal activity seen.
